A selection: hits, their analogues and other compounds. The true share with any hit is near 3.5%.
M1 antag = antagonists of human M1 muscarinic receptor. inhibition, % at 3 µM. P11229. AID 588852. actives 1.3% (n = 360,000). CHO-K1 hM1, Fluo-8 calcium fluorescence, ACh EC80 antagonist;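 active means percent inhibition above its own plate's cutoff, namely the mean of that plate's compound wells plus 3 SD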;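 further: peak over basal fluorescence ratio during 140 s after agonist addition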
SKN-1 inh = inhibitors of C. elegans SKN-1. actives 0.49% (n = 360,000). C. elegans VP596 Pgst-4::GFP/RFP ratio, acrylamide-induced, 24 h. AID 624304. inhibition, % at 21.8 µM;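 active means interference check ratio from 0.5 to 1.5 plus GFP to RFP signal ratio inhibition reaching or exceeding a fixed threshold, cut at about 30% in these data, passing the limit was not always enough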
M1 ag = activates human CHRM1 receptor; P11229; CHO-K1 hM1, Fluo-8 calcium fluorescence, agonist mode; 0% DMSO, 100% acetylcholine EC100; activation, % at 3 µM; actives 0.33% (n = 360,000); AID 588814;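 active means activation above the run's mean compound activation plus 3 SD, cut at about 16% in these data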;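 further: peak over basal fluorescence ratio within a 140 s kinetic read after compound addition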
CHRM1 PAM = potentiates human M1 receptor response to acetylcholine. activation, % at 3 µM. actives 0.088% (n = 360,000). P11229. AID 588819. CHO-K1 hM1, Fluo-8 calcium fluorescence, ACh EC20; 0% = ACh EC20, 100% = maximal ACh; in the data active means activation above about 19%, passing the limit was not always enough
Myeloid diff MLP = compounds promoting myeloid differentiation; ER-HoxA9 myeloid progenitors, lysozyme-GFP differentiation, flow cytometry; calls only at 10 µM; actives 1% (n = 360,000);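 active means normalized GFP-positive differentiation at or above the plate's own cutoff, the solvent-only control mean plus 3 SD; inconclusive means no clear call, values can overlap the other calls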;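 further: cells exposed to compound for four days before flow analysis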
ATG4B inh = blocks human ATG4B protease cleavage of LC3 substrate | actives 0.51% (n = 340,000) | inhibition, % at 8.33 µM | ATG4B cleavage of LC3-PLA2, NBD-HPC fluorescence, 1 h; in the data active means inhibition above about 40%
Target sequence (Q9Y4P1 whole entry, looked up): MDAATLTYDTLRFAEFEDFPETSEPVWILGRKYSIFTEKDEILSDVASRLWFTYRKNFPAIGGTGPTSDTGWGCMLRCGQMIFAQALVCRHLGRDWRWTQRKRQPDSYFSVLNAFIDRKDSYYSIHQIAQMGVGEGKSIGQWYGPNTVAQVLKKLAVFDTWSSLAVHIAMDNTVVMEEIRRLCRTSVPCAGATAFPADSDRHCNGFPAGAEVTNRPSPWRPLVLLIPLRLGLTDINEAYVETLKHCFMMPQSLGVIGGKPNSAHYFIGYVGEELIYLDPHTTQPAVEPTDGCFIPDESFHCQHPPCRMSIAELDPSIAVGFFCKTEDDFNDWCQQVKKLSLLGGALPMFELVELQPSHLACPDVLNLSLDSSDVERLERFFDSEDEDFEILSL
A number is an active result; i = inactive; ? = inconclusive; nt = no result shown; + = active, no number.

SMILES	M1 antag	SKN-1 inh	M1 ag	CHRM1 PAM	Myeloid diff MLP	ATG4B inh
Cc1ccccc1N1CCN(S(=O)(=O)CC23CCC(CC2=O)C3(C)C)CC1 (stereo not drawn)	i	i	i	i	i	i
CCOC1=C2CN(S(=O)(=O)c3ccc(C)cc3)C(c3cccc(Cl)c3)CC2N(S(=O)(=O)c2ccc(C)cc2)C(c2ccncc2)C1 (stereo not drawn)	nt	i	nt	nt	i	nt
C(=Cc1c[nH]c2ccccc12)c1nccc2ccccc12	i	48	i	i	i	i
c1ccc(-c2cnc(-c3ccccn3)nn2)cc1	i	i	i	i	i	i
CCCCN(C)C(=O)c1sc(=O)n(Cc2ccc(Cl)c(Cl)c2)c1C	i	i	i	i	i	nt
COc1c(C)cc(C(O)c2ncc(-c3cccc(F)c3)[nH]2)cc1C (stereo not drawn)	i	i	i	i	i	nt
COc1ccc(-c2oc3ccc(N4CCOCC4)cc3c2C#Cc2ccc(N)cc2)cc1	i	i	i	i	+	i
Cn1c2ccccc2c2cnn(CC(=O)N3CCCCC3)c(=O)c21	i	i	i	i	i	i
CC(=O)c1cccc(NC(=O)C(C)OC(=O)c2ccc3ncsc3c2)c1 (stereo not drawn)	i	i	i	i	+	i
O=C(Nc1ccccc1)Nc1ccc(-n2ccc(C(F)(F)F)n2)cc1	67.8	i	i	i	i	i
COc1ccc(OC)c(NC(=O)COC(=O)CCc2nc3ccccc3c(=O)[nH]2)c1	i	i	i	i	i	i
CC(C)N(C(=O)CSc1nc2ccccc2n1Cc1ccc(F)cc1)C(C)C	32.3	i	i	i	i	i
Cc1ccccc1C(=O)NNC(=S)NC(=O)c1cccs1	i	i	51.1	i	i	i
CC1(C)CC(=O)C=C(Nc2ccc([N+](=O)[O-])cc2)C1	i	i	i	i	i	i
Cc1cc(F)ccc1S(=O)(=O)N1CCCOC1CNC(=O)C(=O)NCc1ccc2c(c1)OCO2 (stereo not drawn)	i	37	i	i	i	i
CS(=O)(=O)N1CCN(C(=O)c2cc(-c3ccncc3)nc3ccc(Cl)cc23)CC1	31	i	i	i	i	i
Cc1ccc(NS(=O)(=O)c2cc(-c3n[nH]c(=O)c4ccccc34)ccc2C)cc1	i	i	i	i	+	i
COc1ccccc1C(=O)NC(=S)/C=C1/N(C)c2ccccc2C1(C)C	i	i	i	i	?	i
CCCCC(=O)Nc1ncc(S(=O)(=O)c2ccc([N+](=O)[O-])cc2)s1	i	i	23	i	i	i
CCOC(=O)c1c(C)[nH]c(C(=O)/C(C#N)=C/c2ccc(OC(F)F)c(OC)c2)c1C	i	i	i	i	+	i
CCOC(=O)c1c(C)[nH]c(C(=O)COC(=O)C2CC2)c1C	30.9	i	i	i	i	i
CC1CCCN(C(=O)Cc2ccc(F)cc2)C1 (stereo not drawn)	i	i	i	i	i	i
O=C(NC(=O)c1ccc(Cl)cc1)Nc1cc(N2CCCCC2)ncn1	i	i	i	i	i	i
CCOC(=O)COn1c(-c2cccc(Cl)c2)nc2ccc([N+](=O)[O-])cc21	i	38.0	i	i	i	i
Cc1ccc(NC(=O)N2CCN(C/C=C/c3ccccc3)CC2)cc1	i	i	i	i	i	i
SMILES	M1 antag	SKN-1 inh	M1 ag	CHRM1 PAM	Myeloid diff MLP	ATG4B inh
COc1ccc(C(=O)C=Cc2ccc3c(c2)OCO3)cc1OC	i	i	i	i	i	nt
COC(=O)c1cc(NC(=O)CCc2c(C)nc3ncnn3c2C)cc(C(=O)OC)c1	i	i	i	i	+	i
CCOC(=O)C1=C(CSc2nc(-c3ccccc3)ccc2C#N)OC(N)=C(C#N)C1c1cccnc1 (stereo not drawn)	i	i	i	i	+	i
Cc1ccccc1NC(=O)CCC(=O)OCC(=O)c1cccc([N+](=O)[O-])c1	i	37	i	i	i	i
COc1ccc(N=C2SCC(=O)N2Cc2ccccc2)cc1	i	i	i	i	+	i
NC(=O)CC(NC(=O)Cc1ccc(Br)cc1)c1ccc(NC2CCN(Cc3ccccc3)CC2)c([N+](=O)[O-])c1 (stereo not drawn)	43	i	i	i	i	i
O=S(=O)(c1cccs1)N1CCN(CCOc2ccc(Cl)cc2)CC1	i	i	i	i	i	i
CC(C)CNC(=O)NC(=O)CSc1nc2ccccc2n1CC(C)C	i	i	i	i	i	i
O=C(Cn1nc(C(=O)O)c2ccccc2c1=O)Nc1cccc(S(=O)(=O)N2CCOCC2)c1	i	i	i	i	i	i
O=C(CSc1nc2ccccc2c(=O)n1-c1ccccc1)N/N=C/C=C/c1ccccc1[N+](=O)[O-]	i	i	i	i	i	i
O=C(c1ccccc1)N(CCO)Cc1cc2cc3c(cc2[nH]c1=O)OCCO3	i	i	i	i	i	i
CN(C(=O)c1ccc2c(c1)OCO2)C1CCS(=O)(=O)C1 (stereo not drawn)	i	i	i	i	i	i
CCN(CC)CC(=O)N1N=C(c2cccs2)CC1c1ccco1 (stereo not drawn)	50.9	i	i	i	i	i
COc1cccc(C(=O)NNC(=O)c2ccccc2)c1	i	i	i	i	i	i
CCOc1ccc2[nH]cc(S(=O)(=O)c3ccc(F)cc3)c(=O)c2c1	i	i	i	i	i	i
O=C(COC(=O)c1c2c(nc3ccccc13)/C(=C\c1cccs1)CCC2)Nc1ccccc1	32	i	i	i	i	i
O=[N+]([O-])c1ccccc1NC1CCN(Cc2ccccc2)CC1	47	i	i	i	i	i
COc1ccc(N(CC(=O)Nc2cccc(C)c2)S(=O)(=O)c2ccc(C)cc2)cc1OC	i	i	i	i	i	i
O=C(Nc1nc2c(s1)CN(Cc1ccccc1)CC2)c1cccc(S(=O)(=O)N2CCc3ccccc32)c1	i	i	i	i	+	i
COc1ccccc1-c1sc2ccccc2c1-c1ccc(OCCN2CCCCC2)cc1	i	i	i	i	i	i
Cc1ccc(C(=O)N/C(=C/c2ccc(-c3ccc([N+](=O)[O-])cc3)o2)C(=O)NCCCN(C)C)cc1	i	i	i	i	+	i
CCCCN1Cc2ccccc2Oc2cc(Br)ccc2S1(=O)=O	i	i	30.7	25.7	+	i
Cc1ccc(S(=O)(=O)NCc2ccc(C(=O)NCCN(Cc3ccccc3)C(C)C)cc2)cc1	68.1	i	i	i	i	i
Cc1ccc(-c2nc(CSCC(=O)N3CCN(c4ccccn4)CC3)c(C)o2)cc1	33	i	i	i	i	i
Cc1c(Cl)cccc1NC(=O)CNC(=O)CCS(=O)(=O)c1ccc(F)cc1	i	i	i	i	i	i

Screening results from PubChem.
